According to PubChem BioAssay:
The source made the active and inactive calls.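 How the source made its calls, unless noted: active means fluorescence slope higher than the sample average by over 3 SD (cut at about -0.22 in these data, passing the limit was not always enough); inactive means the rest.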

Legend:
[1] = inhibitors of TNFa-induced NFkB p65 translocation, primary screen, imaging, HUVEC, MLSMR starter and 10KST1 sets (AID 438;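 active means inhibition above 20% together with a positive visual image hit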;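 further: compound added about 3h40 before a 20 min TNFalpha stimulation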;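 on inhibition: signal is the nuclear over cytoplasmic p65 intensity ratio per well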); details: HUVEC TNFa-induced p65 nuclear translocation; cell count: measured here: nuclei count (cytotoxicity indicator), at 2.08 µM; inhibition: at 2 µM, stronger effect = higher value, 0% TNFa-plus-vehicle, 100% no-TNFa wells
[2] = reduction of polyQ htt aggregates in cells – imaging, exon1htt(103Q)mCFP cells, high-content imaging, primary screen (AID 483;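 active means visual image review flags a hit and inhibition of aggregation exceeds 20%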;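 further: compound exposure lasted 3 days before fixation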;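 on nuclei count: percent of the per-plate median nuclei count of sample wells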); details: exon1htt(103Q)mCFP cell line, aggregate imaging, at 2 µM; inhibition of aggregation: stronger effect = higher value; nuclei count: measured here: cell count, toxicity
[3] = endothelial E-selectin expression blockers – imaging, HUVEC, immunofluorescence, MLSMR starter and 10KST1 sets, primary screen (AID 487;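 active means visually confirmed hit in the image check and inhibition above 20%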;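 on inhibition: signal is fraction of cell area covered by stained E-selectin grains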;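 on nuclei count: 100% = median nuclei count of all wells on the same plate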); details: HUVEC TNFalpha-induced E-selectin immunofluorescence imaging, at 2 µM; inhibition: stronger effect = higher value; nuclei count: measured here: cell number, toxicity
[4] = target: Voltage-gated potassium channel subunit beta-2 (Rattus norvegicus) (UniProt P62483); experiment: inhibitors of rat Kvbeta2 reductase activity – biochemical, NADPH fluorescence, primary screen (AID 622); details: recombinant KvBeta, 4-cyanobenzaldehyde reduction, at 10 µM, stronger effect = higher value;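 further: slope of raw intensity against log time taken from 70 to 1610 s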
[5] = target: Voltage-gated potassium channel subunit beta-2 (Rattus norvegicus) (UniProt P62483); experiment: enhancers of rat Kvbeta2 NADPH turnover – biochemical, NADPH fluorescence, primary screen (AID 623;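 active means NADPH fluorescence slope more negative than the mean of all samples by about 3 SD, 99.7% confidence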;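 further: fluorescence intensity change per second fitted from 20 to 320 s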); details: Recombinant KvBeta, NADPH fluorescence decrease slope, 10 min; at 10 µM; stronger effect = lower value
[6] = target: Alpha-2C adrenergic receptor (Homo sapiens) (UniProt P18825); experiment: compounds altering alpha2C-coupled GIRK flux – cell-based, HEK293 alpha2C/GIRK1/2, thallium flux, primary screen (AID 624;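 active means fluorescence slope after compound addition differing from the mean of all screened samples at 99.7% confidence, in either direction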;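 further: slope of fluorescence ratio to pre-addition baseline per second over 15 to 24 s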); details: thallium flux BTC fluorescence, at 10 µM, actives lie on both sides
[7] = blockers of RIG-like receptor reporter activation – cell-based, Sendai virus stimulus, luciferase, 10K MLSCN set, TLR/RLR signaling modifier project, primary screen (AID 602276;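 active means inhibition at or above 50% at 10 µM; inactive means inhibition below 50%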;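 further: firefly luciferase from ISG56 promoter only with Renilla not read in this screen; 0% = Sendai virus plus DMSO and 100% = medium plus DMSO without virus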); details: HEK293 RL24 IRF3 luciferase reporter, at 10 µM, stronger effect = higher value
[8] = TLR3 IRF3 reporter activation blockers – cell-based, poly I:C stimulus, luciferase, 10K MLSCN set, primary screen (AID 602277;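 active means inhibition of the reporter signal at or above 50%; inactive means inhibition below 50%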); details: HEK293-TLR3 RL24 IRF3 luciferase reporter, at 10 µM, stronger effect = higher value

Chain of Alpha-2C adrenergic receptor (Homo sapiens) (P18825 whole entry, looked up): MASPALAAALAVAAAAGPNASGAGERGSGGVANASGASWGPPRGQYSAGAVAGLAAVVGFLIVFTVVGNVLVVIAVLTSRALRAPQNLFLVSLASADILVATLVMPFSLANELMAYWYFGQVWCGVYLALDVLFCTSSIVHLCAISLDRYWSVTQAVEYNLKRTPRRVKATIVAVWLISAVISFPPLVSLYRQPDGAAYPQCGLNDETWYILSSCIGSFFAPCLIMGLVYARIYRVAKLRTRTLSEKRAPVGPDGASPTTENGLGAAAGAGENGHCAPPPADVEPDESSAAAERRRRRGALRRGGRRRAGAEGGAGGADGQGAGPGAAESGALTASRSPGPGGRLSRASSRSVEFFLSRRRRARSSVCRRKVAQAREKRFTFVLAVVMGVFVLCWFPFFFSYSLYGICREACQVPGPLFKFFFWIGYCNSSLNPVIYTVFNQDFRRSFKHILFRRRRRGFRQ
Chain of Voltage-gated potassium channel subunit beta-2 (Rattus norvegicus) (P62483 whole entry, looked up): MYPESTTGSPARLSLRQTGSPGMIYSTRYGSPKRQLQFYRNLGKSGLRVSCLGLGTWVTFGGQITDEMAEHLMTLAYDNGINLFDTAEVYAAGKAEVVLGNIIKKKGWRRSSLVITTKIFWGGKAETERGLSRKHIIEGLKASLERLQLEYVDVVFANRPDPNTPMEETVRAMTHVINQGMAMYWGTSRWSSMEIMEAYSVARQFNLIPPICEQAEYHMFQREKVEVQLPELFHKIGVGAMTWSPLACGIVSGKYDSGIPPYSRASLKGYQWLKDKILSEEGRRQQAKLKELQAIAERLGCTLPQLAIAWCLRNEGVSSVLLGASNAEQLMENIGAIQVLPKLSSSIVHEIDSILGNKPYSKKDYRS

Compound	cell count [1]	inhibition [1]	inhibition of aggregation [2]	nuclei count [2] [%]	inhibition [3]	nuclei count [3] [%]	fluorescence slope [4]	NADPH fluorescence slope [5]	slope [6]	inhibition [7]	inhibition [8]
Cc1cc(=O)oc2c1ccc1oc(/C(=N/O)c3ccccc3)c(C)c12	456	-19% (inactive)	34.1% (inactive)	77.6	1.5% (inactive)	110	-0.357 (inactive)	-3.7e-05 (inactive)	0.00542 (inactive)	7.72% (inactive)	13.6% (inactive)
NS(=O)(=O)c1ccc(CCNC(=O)c2cccnc2)cc1	580	-8.3% (inactive)	-11.5% (inactive)	105	-75.4% (inactive)	107	-0.276 (inactive)	-6.8e-05 (inactive)	0.00459 (inactive)	10.9% (inactive)	99.1% (active)
Cc1cc(C(=O)Nc2ccccc2C#N)n(-c2ccccc2)n1	763	7.7% (inactive)	19.6% (inactive)	88.3	27.3% (inactive)	108	-0.556 (inactive)	2.9e-05 (inactive)	0.00747 (inactive)	-2.18% (inactive)	20.7% (inactive)
COCCN(CCOC)S(=O)(=O)c1ccc(C(=O)Nc2nnc(C3CC3)o2)cc1	390	-0.2% (inactive)	0% (inactive)	102	44.1% (inactive)	100	-0.484 (inactive)	-3.8e-05 (inactive)	0.00677 (inactive)	16.9% (inactive)	24.5% (inactive)
CC(C)Cc1nnc(NS(=O)(=O)c2ccc(Cl)cc2)s1	652	5.4% (inactive)	-9.3% (inactive)	112	-21.2% (inactive)	112	-0.541 (inactive)	4.8e-06 (inactive)	0.0081 (inactive)	12.6% (inactive)	27.6% (inactive)
Nc1sccc1C(=O)c1ccc(Cl)cc1	403	0% (inactive)	7.1% (inactive)	92	-146% (inactive)	103	-0.44 (inactive)	-2.6e-05 (inactive)	0.00277 (inactive)	2.24% (inactive)	0.658% (inactive)
COCCCNC(=O)Cn1cc2c(n1)CCC(C)C2 (stereo not drawn)	767	-6.1% (inactive)	-6% (inactive)	104	-27.6% (inactive)	121	-0.652 (inactive)	2.7e-06 (inactive)	0.00615 (inactive)	4.22% (inactive)	12.1% (inactive)
CCOc1cc(C2C(C#N)=C(N)Oc3n[nH]c(CC)c32)ccc1OCCN1CCOCC1 (stereo not drawn)	421	23.4% (active)	12.6% (inactive)	108	-49.3% (inactive)	101	-0.506 (inactive)	-3.1e-05 (inactive)	0.00486 (inactive)	14.3% (inactive)	15.9% (inactive)
O=C(c1cnn2c(C(F)(F)F)cc(-c3ccco3)nc12)N1CCc2ccccc2C1	516	2% (inactive)	22.2% (inactive)	92.9	-11.7% (inactive)	67	-0.327 (inactive)	1.7e-05 (inactive)	0.00417 (inactive)	-19% (inactive)	-13.6% (inactive)
O=C(CCN1C(=O)c2ccccc2C1=O)N1CCN(C(=O)c2ccccc2)CC1	548	2.5% (inactive)	7.3% (inactive)	98.2	-145% (inactive)	118	-0.491 (inactive)	-4.1e-05 (inactive)	0.00673 (inactive)	9.17% (inactive)	19.5% (inactive)
O=C(NCc1cccs1)C1CCCN(c2ncccn2)C1 (stereo not drawn)	404	-3% (inactive)	13.4% (inactive)	96.8	-10.2% (inactive)	123	-0.5 (inactive)	-1.3e-05 (inactive)	0.00547 (inactive)	12.7% (inactive)	9.11% (inactive)
O=C(CSc1nnc(-c2ccncc2)n1-c1ccc(F)cc1)NC(=O)NCc1ccco1	537	-13.7% (inactive)	-9.8% (inactive)	100	-65.7% (inactive)	149	-0.46 (inactive)	-0.000317 (inactive)	0.00513 (inactive)	10.1% (inactive)	15.2% (inactive)
COc1ccc(N(CC(=O)Nc2ccc(F)c(Cl)c2)S(=O)(=O)c2c(C)noc2C)cc1	372	2.7% (inactive)	-8.2% (inactive)	99	-23.6% (inactive)	104	-0.425 (inactive)	1.3e-05 (inactive)	0.00672 (inactive)	16.5% (inactive)	21.7% (inactive)
O=C(CSc1nnc(-c2c[nH]c3ccccc23)o1)N(Cc1ccccc1)c1ccc(F)cc1	295	-6.1% (inactive)	1% (inactive)	95.3	-20.3% (inactive)	119	-0.6 (inactive)	-2.1e-05 (inactive)	0.00713 (inactive)	-15.4% (inactive)	-35.1% (inactive)
Nc1ncnc2nc(Sc3ccc(Cl)cc3)[nH]c12	645	-8.5% (inactive)	-5.4% (inactive)	108	-12.5% (inactive)	108	-0.555 (inactive)	-6.5e-06 (inactive)	0.00627 (inactive)	10.1% (inactive)	12.5% (inactive)
CCOc1cccc2cc(C(=O)N3CCN(C/C=C/c4ccccc4)CC3)c(=O)oc12	596	-3.6% (inactive)	-2.4% (inactive)	103	-80.4% (inactive)	133	-0.236 (inactive)	-4e-05 (inactive)	0.00413 (inactive)	1.41% (inactive)	-10.8% (inactive)
COc1ccc(-n2c(SCC#N)nc3ccccc3c2=O)cc1	314	-4.7% (inactive)	-15.4% (inactive)	105	-11% (inactive)	118	-0.491 (inactive)	7e-05 (inactive)	0.00655 (inactive)	-8.69% (inactive)	-76.1% (inactive)
O=C(c1ccc(Cl)c(F)c1F)N1CCCC1	384	4.4% (inactive)	-11.4% (inactive)	112	-29.8% (inactive)	70.2	-0.276 (inactive)	1.2e-05 (inactive)	0.00949 (inactive)	-9.75% (inactive)	11.3% (inactive)
COc1cccc(NC(=O)NC2(C(F)(F)F)Oc3ccccc3O2)c1	684	-12.7% (inactive)	0% (inactive)	105	-125% (inactive)	120	-0.476 (inactive)	-0.000362 (inactive)	0.00501 (inactive)	12.9% (inactive)	24.9% (inactive)
Cc1c(C(=O)OC2CCC(C)CC2)[nH]c2c1C(=O)CCC2 (stereo not drawn)	625	-0.8% (inactive)	23.7% (inactive)	81.6	-31.8% (inactive)	118	-0.56 (inactive)	1.4e-05 (inactive)	0.00619 (inactive)	-106% (inactive)	-256% (inactive)
CCCC(=O)Nc1ccc2oc(-c3cccnc3)nc2c1	330	-1.1% (inactive)	18.2% (inactive)	82.7	-1.9% (inactive)	62.2	-0.332 (inactive)	-1.1e-05 (inactive)	0.00331 (inactive)	-23.4% (inactive)	-96.1% (inactive)
CCCc1cc(=O)[nH]c(Nc2ccc(OC)c(Cl)c2)n1	238	-0.8% (inactive)	17.6% (inactive)	88.1	25.7% (inactive)	70.9	-0.478 (inactive)	-8.5e-06 (inactive)	0.00603 (inactive)	-1.81% (inactive)	46.2% (inactive)
Cc1ccc(SC(C)c2nc(-c3ccccc3)no2)cc1 (stereo not drawn)	283	-7.5% (inactive)	8.1% (inactive)	105	51.9% (active)	42.1	-0.416 (inactive)	-4.5e-05 (inactive)	0.00449 (inactive)	-11.7% (inactive)	-42.5% (inactive)
CCCS(=O)(=O)N1CCN(Cc2ccc(OCc3ccccc3)c(OC)c2)CC1	247	-5% (inactive)	9.9% (inactive)	79.6	-25.9% (inactive)	101	-0.549 (inactive)	-4.2e-05 (inactive)	0.0062 (inactive)	-20.2% (inactive)	-19.3% (inactive)
CCOC(=O)c1ccccc1NC(=O)CSc1nnc(COc2ccccc2C)n1C	667	14.9% (inactive)	11.9% (inactive)	97.3	45.4% (inactive)	100	-0.346 (inactive)	-4.2e-05 (inactive)	0.00577 (inactive)	16.9% (inactive)	22.9% (inactive)
Cc1cc(NCCN2CCCCC2)n2c(nc3ccccc32)c1C#N	624	-10.5% (inactive)	-3.2% (inactive)	61.6	-2% (inactive)	134	-0.526 (inactive)	-4.4e-05 (inactive)	0.0039 (inactive)	10.4% (inactive)	21.6% (inactive)
CCc1nc2sc(C)c(C)c2c(=O)n1CCO	396	7.2% (inactive)	10.8% (inactive)	81.4	-64.6% (inactive)	103	-0.422 (inactive)	1.1e-05 (inactive)	0.00292 (inactive)	5.69% (inactive)	32% (inactive)
CCOC(=O)c1c(C)[nH]c(C(=O)COC(=O)C2CC2C)c1C (stereo not drawn)	378	0.3% (inactive)	-161% (inactive)	1.8	-20.9% (inactive)	125	-0.504 (inactive)	-5.4e-05 (inactive)	0.00548 (inactive)	-45.3% (inactive)	-115% (inactive)
